Measured values taken from PubChem BioAssay (Tox21).
Inconclusive results are not listed. Calls of active or inactive are those of the source. The call rests on the fitted dose curve; in most records, active means well fitted cell-killing curve with a large enough effect in the repeat runs; inconclusive means weak or mixed curves, or effect the other way; inactive means flat fitted curve, though single readings scatter.
On the % scale 0 is the no-effect control and ±100 the full control effect.

Assay: cAMP Responsive Elements (CRE) small molecule antagonists, cell-based qHTS assay: qHTS cell viability counter screen (AID 2060913); further: nearly all actives have a fitted effect of over 40% in size
Conditions: CRE-bla HEK293T viability, CellTiter-Glo luminescence, 5 h; series mostly up to 92.4 µM; viability change, negative = cytotoxic: at the top concentration
Source text: U.S. Tox21 Program National Center for Advancing Translational Sciences [NCATS] Division of Preclinical Innovation [DPI] U.S. Environmental Protection Agency [EPA] National Institutes of Environmental Health Sciences [NIEHS] National Toxicology Program [NTP] U.S. Food and Drug Administration [FDA] Tox21 Assay Overview: CREB (cyclic-AMP Responsive Element Binding Protein) is a cellular transcription factor. It binds to certain DNA sequences called cAMP Responsive Elements (CRE) and regulates the transcription of the genes. […] This cell line can be used to find agonists/antagonists of the cyclic AMP signaling pathway. The activation of the report gene under culture conditions can be detected by fluorescence intensity. This cell line has been used to screen the Tox21 10K compound library to identify agonists that induce oxidative stress. The cytotoxicity of the Tox21 compound library against the CRE-bla cell line was tested in parallel by measuring the cell viability using CellTiter-Glo assay (Promega, Madison, WI) in the same wells.
Tox21 Assay Protocol Summary: CRE-bla Hek 293T cells were suspended in assay medium (DMEM containing 10% dialyzed FBS, 0.1 mM NEAA, 1 mM sodium pyruvate and 25 mM HEPES) and dispensed at 2,000 cells/4 uL /well into 1536-well black wall/clear bottom plates using a Multidrop Combi (ThermoFisher Scientific, Waltham, MA) dispenser. After the assay plates were incubated at 37 C/5% CO2 for 18 hrs, 23 nL of compounds dissolved in DMSO, positive controls or DMSO only was transferred to the assay plate by a pintool workstation (Kalypsys, San Diego, CA), followed by addition of 1 uL of 1.25uM NKH477 (0.25 uM as final concentration) in assay medium using a Flying Reagent Dispenser (Aurora Discovery, San Diego, CA). The plates were incubated at 37 C and 5% CO2 for 3 hrs. Then 1 uL of LiveBLAzer B/G FRET substrate (Invitrogen, Carlsbad, CA) was added to each well using Bioraptr Flying Reagent Dispenser (FRD, Aurora Discovery, San Diego, CA). The plates were incubated at room temperature for 2 h, then fluorescence intensities were measured using an Envision plate reader (PerkinElmer, Shelton, CT) at Excitation 405nm, Emission 460nm and 530nm. The % activity was determined from the ratio of 460nm/530nm. For cell viability readout that measures cytotoxicity, 4 uL /well of CellTiter-Glo reagent was added into the assay plates using Bioraptr FRD. After 30 min incubation at room temperature, the luminescence intensity in the assay plates was measured using a ViewLux (PerkinElmer, Shelton, CT) plate reader.
With `CC(=O)O[Si](C)(OC(C)=O)OC(C)=O` the “viability change, negative = cytotoxic” value was 2.08% (inactive).
In the case of `CC(CSC(=O)c1ccccc1)C(=O)N1C[C@@H](Sc2ccccc2)C[C@H]1C(=O)O` (stereo not given in full), the viability change, negative = cytotoxic was 1.17% [at 18.9 µM] (inactive).
For `Cc1cccc(C)c1NC(=O)c1ccccc1C(=O)O`, the “viability change, negative = cytotoxic” value was -1.26% [at 42.5 µM] (inactive).
With `NC/C=C/C(=O)O` the “viability change, negative = cytotoxic” value was -3.05% [at 42.5 µM] (inactive).
With `COc1ccccc1N1CCN(CCCCNC(=O)c2ccc(-c3ccc(C(C)=O)cc3)cc2)CC1` the “viability change, negative = cytotoxic” value was 3.62% [at 42.5 µM] (inactive).
With `C[C@]12CC[C@@H]3c4ccc(O)cc4CC[C@H]3[C@@H]1CCC2=O` the Potency was “inactive”.
For `S=C([S-])NCCNC(=S)[S-].S=C([S-])NCCNC(=S)[S-].[Mn+2].[Zn+2]`, the “viability change, negative = cytotoxic” value was -0.751% [at 42.5 µM] (inactive).
For `CCCCOCCOCCOC(C)=O`, the “viability change, negative = cytotoxic” value was 14.1% (inactive).
With `COc1ccc(CCC(=O)c2c(O)cc(O[C@@H]3O[C@H](CO)[C@@H](O)[C@H](O)[C@H]3O[C@@H]3O[C@@H](C)[C@H](O)[C@@H](O)[C@H]3O)cc2O)cc1O` the “viability change, negative = cytotoxic” value was 0.272% (inactive).
For `CCN1CCCC(OC(=O)C(c2ccccc2)c2ccccc2)C1` (stereo not given), the “viability change, negative = cytotoxic” value was 5.26% [at 42.5 µM] (inactive).
With `CCCCCCCCC1CO1` (stereo not given) the “viability change, negative = cytotoxic” value was 0.591% (inactive).
In the case of `C=CC(O)CCCCC` (stereo not given), the “viability change, negative = cytotoxic” value was -2.34% (inactive).
With `O=C[C@H](O)[C@@H](O)[C@H](O)[C@H](O)CO` the “viability change, negative = cytotoxic” value was -1.51% (inactive).
With `C/C=C/C(=O)OCC(C)C` the “viability change, negative = cytotoxic” value was 2.42% (inactive).
For `CCCCCCCCSCc1cc(C)c(O)c(CSCCCCCCCC)c1`, the “viability change, negative = cytotoxic” value was 15.4% (inactive).
With `CCCCN(CCCC)CC(O)c1cc(Cl)cc2c1-c1ccc(Cl)cc1/C2=C/c1ccc(Cl)cc1` (stereo not given) the “viability change, negative = cytotoxic” value was 4.07% [at 42.5 µM] (inactive).
In the case of `N#C[C@@H]1C[C@@H]2C[C@@H]2N1C(=O)[C@@H](N)C12CC3CC(CC(O)(C3)C1)C2`, the “viability change, negative = cytotoxic” value was -0.109% [at 42.5 µM] (inactive).
With `CN(C)CC/C=C1\c2ccccc2Sc2ccc(Cl)cc21` the “viability change, negative = cytotoxic” value was -18.6% [at 42.5 µM] (inactive).
With `O=C1NS(=O)(=O)c2ccccc21` the Potency was “inactive”.
For `CC1(C)C(=O)N(Br)C(=O)N1Br`, the “viability change, negative = cytotoxic” value was -1.96% (inactive).
With `CC(=O)[O][Al]` the “viability change, negative = cytotoxic” value was 9.23% (inactive).
For `CCC(Cl)CCC(Cl)C(Cl)CC(Cl)C(Cl)C(Cl)CCl` (stereo not given), the “viability change, negative = cytotoxic” value was 2.76% (inactive).
For `O=S(=O)(O)c1ccc(Nc2nc(Nc3ccc(/C=C/c4ccc(Nc5nc(Nc6ccc(S(=O)(=O)O)cc6)nc(N(CCO)CCO)n5)cc4S(=O)(=O)O)c(S(=O)(=O)O)c3)nc(N(CCO)CCO)n2)cc1`, the “viability change, negative = cytotoxic” value was 9.3% [at 42.5 µM] (inactive).
For `ClC1=C(Cl)C1(Cl)Cl`, the “viability change, negative = cytotoxic” value was 7.86% (inactive).
With `Cc1ncc(CO)c(CN)c1O` the “viability change, negative = cytotoxic” value was -0.138% [at 42.5 µM] (inactive).
In the case of `O=C(O)CCCCC(=O)O`, the Potency was “inactive”.
For `CO/N=C(/C(=O)N[C@@H]1C(=O)N2C(C(=O)O)=C(Cn3nnc(C)n3)CS[C@H]12)c1csc(N)n1`, the “viability change, negative = cytotoxic” value was -0.0468% [at 42.5 µM] (inactive).
For `COC(=O)c1cccc(C(=O)OC)c1`, the Potency was “inactive”.
In the case of `CC[C@H](C)[C@H](N)C(=O)O`, the “viability change, negative = cytotoxic” value was -2.39% [at 42.5 µM] (inactive).
In the case of `CCc1ccc2c(c1)C(=O)c1ccccc1C2=O`, the “viability change, negative = cytotoxic” value was -9.96% (inactive).
For `C/C=C(C)/C=C/C=C(C)C`, the Potency was “inactive”.
For `C[C@H]1C[C@H]2[C@@H]3CCC4=CC(=O)C=C[C@]4(C)[C@H]3C(=O)C[C@]2(C)[C@@]1(O)C(=O)CO`, the “viability change, negative = cytotoxic” value was -2.3% [at 42.5 µM] (inactive).
For `Nc1ncn([C@@H]2O[C@H](CO)[C@@H](O)[C@H]2O)c(=O)n1`, the Potency was “inactive”.
For `O=C(OCC1CCC2OC2C1)C1CCC2OC2C1` (stereo not given), the Potency was “inactive”.
In the case of `CCOc1ccc(NC(=O)CC(C)=O)cc1`, the “viability change, negative = cytotoxic” value was 6.18% (inactive).
For `NCCc1cnc[nH]1`, the “viability change, negative = cytotoxic” value was 3.34% [at 42.5 µM] (inactive).
With `O=C1CCCc2ccccc21` the “viability change, negative = cytotoxic” value was 5.1% (inactive).
For `CCOC(=O)COc1ccc(C)cc1`, the “viability change, negative = cytotoxic” value was -2.49% (inactive).
With `CSc1ccc(Cl)cc1` the Potency was “inactive”.
In the case of `CC(=O)O[C@H](CC(=O)[O-])C[N+](C)(C)C`, the “viability change, negative = cytotoxic” value was 0.0355% (inactive).
